Laboratory results from PubChem BioAssay (NCATS).
Several values for one entry are separate records, joined by “and”; a condition that tells them apart may be missing. Identical values can stand only once. Inconclusive results are not listed. Activity calls are given as the source filed them. Unless noted, calls follow the shape of the dose curve; as a rule, active = well fitted curve in the direction sought with a large enough effect; inconclusive = small, poorly fitted or top-dose-only effect, or another doubt; inactive = no such curve, though single readings can be large; an effect the other way counts as inactive or inconclusive.

Tests used:
[1] = qHTS Assay for Identifying Gametocytocidal Compounds (AID 743244);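 also: % is scaled to controls: 0 for no effect and ±100 for the full control effect; actives lower the fluorescent signal which means gametocytes are killed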; details: P. falciparum 3D7 stage III-V gametocytes, alamarBlue, 72 h; max response: stronger effect = lower value
Outline: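 A resazurin-based viability read-out was applied to mature P. falciparum gametocytes: 72 h compound treatment, then 24 h dye incubation, with falling fluorescence signalling gametocytocidal effect.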

[2] = qHTS profiling of the MIPE4 collection as inhibitors of Plasmodium falciparum (3D7) proliferation (AID 743344; call rule not given here;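 also: scaled between DMSO vehicle wells and 0.29 µM artemisinin as full inhibition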); details: P. falciparum 3D7 in erythrocytes, SYBR Green DNA fluorescence, 72 h; at 28.5 µM (top of the series) unless noted
Outline: (§1)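 Parasite DNA was quantified by SYBR Green I fluorescence (ex 485, em 535 nm) after overnight lysis in saponin/Triton buffer at room temperature. Cultures at 0.3% parasitemia and 2.5% hematocrit were first exposed to compound for 72 h at 37 C; signals were normalised to artemisinin (0.29 uM) and vehicle wells.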

[3] = qHTS profiling of the MIPE4 collection as inhibitors of Plasmodium falciparum (DD2) proliferation (AID 743345; call rule not given here); details: P. falciparum Dd2 in erythrocytes, SYBR Green DNA, 72 h; at 28.5 µM (top of the series) unless noted
Outline: as §1

[4] = qHTS profiling of the MIPE4 collection as inhibitors of Plasmodium falciparum (HB3) proliferation (AID 743347; call rule not given here;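 also: plate controls were DMSO vehicle wells for no effect and artemisinin wells for full effect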); details: P. falciparum HB3 in erythrocytes, SYBR Green DNA, 72 h; at 28.5 µM (top of the series) unless noted
Outline: as §1

[5] = High-throughput drug toxicity screening in the BPDCN cell line Gen2.2 (AID 1224824; call rule not given here;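 also: cells exposed to compounds for 48 h before reading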); details: Gen2.2 BPDCN cells; at 45.8 µM (top of the series) unless noted
Outline: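 Gen2.2, 500 cells/well, phenol red-free RPMI/10% FBS/Pen-Strep; 48 h cpd, 37 °C/5% CO2; CTG lum, 15 min RT. Norm: DMSO = 100%, bortezomib 9.2 uM final = 0%.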

[6] = High-throughput drug toxicity screening in the BPDCN cell line Cal-1 (AID 1224825; call rule not given here); details: Cal-1 BPDCN cell viability, qHTS; at 45.8 µM (top of the series) unless noted
Outline: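 CellTiter-Glo luminescence after 48 h compound exposure; percent activity scaled with DMSO as 100% and bortezomib (9.2 uM final) as 0%. Cal-1 cells seeded at 500/well in RPMI, 10% FBS, no phenol red.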

[7] = qHTS assay for measurement of the activity of small molecule inhibitors on Zika virus induced Caspase-3 activity in human astrocytoma cells (AID 1224859);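 also: plate controls were ZIKV-infected untreated cells for no effect and uninfected cells for full effect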
Outline: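 Readout is luminescence from Caspase-Glo 3/7 added after a 6 h ZIKV infection (2 FFU/cell) of compound-pretreated (1 h) SNB-19 cells; data expressed as % inhibition versus uninfected and infected wells.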

[8] = qHTS Screen of the MIPE 4.0 Collection Against Ewings Sarcoma (RDES) (AID 1259252); also: nearly all actives have a fitted effect of over 35% in size; also: potency is read from the fitted curve at half-maximal effect
Outline: (§2)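 Dose series incubated 48 h with cells in RPMI plus 5% FBS, glutamine and penicillin/streptomycin; cell viability then quantified via CellTiter-Glo.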

[9] = qHTS Screen of the MIPE 4.0 Collection Against Ewings Sarcoma (TC71) (AID 1259253); also: nearly all actives have a fitted effect of over 40% in size; also: potency is read from the fitted curve at half-maximal effect
Outline: as §2

[10] = qHTS Screen of the MIPE 4.0 Collection Against Ewings Sarcoma (EW8) (AID 1259255); also: nearly all actives have a fitted effect of over 35% in size; also: potency is read from the fitted curve at half-maximal effect;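 as to viability: 100% = DMSO-treated cells and 0% = medium-only wells without cells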
Outline: as §2

[11] = qHTS Screen of the MIPE 4.0 Collection Against Ewings Sarcoma (TC32) (AID 1259256); also: nearly all actives have a fitted effect of over 45% in size; also: potency is read from the fitted curve at half-maximal effect
Outline: as §2

[12] = qHTS assay to identify small molecule inhibitors of chordoma cells - UCH-1 (AID 1259355); also: % is scaled to controls: 0 for no effect and ±100 for the full control effect; nearly all actives have a fitted effect of over 55% in size
Outline: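 Screening used approved and investigational drugs in 15-point titration against 800 seeded cells per well. A fixed combination of auranofin with camptothecin, doxorubicin, rubitecan and topotecan followed compound addition, and growth was scored by CellTiter-Glo after 48hr.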

[13] = qHTS assay for cell viability of HEK293 cells (AID 743288); details: ATP luminescence (CellTiter-Glo), 18 h; max response: stronger effect = lower value; also: % is scaled to controls: 0 for no effect and ±100 for the full control effect; nearly all actives have a fitted effect of over 50% in size
Outline: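 Quantitative high-throughput screen: compounds were pinned onto parental HEK293 cells (2,000 per well) after a minimum 5 h settling at 37 C, incubated 18 h at 37 C, and intracellular ATP measured by luciferase luminescence.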

[14] = qHTS assay for cell viability of the p53RE-bla HCT-116 cell line (AID 743292); also: % is scaled to controls: 0 for no effect and ±100 for the full control effect; nearly all actives have a fitted effect of over 55% in size
Outline: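 In this qHTS counter-screen, metabolically competent p53RE-bla HCT-116 cells were counted via their ATP content. Compounds were applied for 16 h at 37 C and luciferase-coupled luminescence was measured.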

[15] = qHTS profiling of the MIPE4 collection as inhibitors of Plasmodium falciparum (DD2) proliferation (Rep 2) (AID 743346; call rule not given here); details: P. falciparum Dd2 in erythrocytes, SYBR Green DNA, 72 h; at 28.5 µM (top of the series) unless noted
Outline: as §1

Row | Compound | max response [1] | parasite growth, % of DMSO control [2] | parasite growth remaining, % of DMSO control (lower = more inhibition) [3] | growth, % of control [4] | cell viability, % of control (lower = more cytotoxic) [5] | viability (% of control) [6] | Potency [7] | Potency [8] | Potency [9] | Potency [10] | Potency [11] | Potency [12] | max response [13] | Potency [14] | parasite growth, % of control (lower = inhibition) [15]
1 | C[C@@H](CN1CC(=O)NC(=O)C1)N1CC(=O)NC(=O)C1 | 9.49% (inactive) | 74.5% | 88.1% | 65.5% | 147% | 14.7% | inactive | inactive | inactive | 18.7 µM (active) | inactive | inactive | – | – | –
2 | Cc1ccnc2c1NC(=O)c1cccnc1N2C1CC1 | – | – | – | – | 1.63% | 7.09% | inactive | inactive | inactive | inactive | inactive | inactive | -6.97% (inactive) | inactive | –
3 | COc1cnc(NS(=O)(=O)c2ccc(N)cc2)nc1 | 7.05% (inactive) | 87.5% | 95.4% | 58.8% | 32.7% | 21.6% | inactive | inactive | – | inactive | inactive | inactive | – | – | 79.9%
4 | COc1nc(N)nc2c1ncn2[C@@H]1O[C@H](CO)[C@@H](O)[C@@H]1O | – | 77.9% | 85.4% | 85.6% | 82.2% | 78% | inactive | 20.9 µM (active) | inactive | inactive | inactive | inactive | – | – | –
5 | CNC1CCCN(c2c(F)cc3c(=O)c(C(=O)O)cn(C4CC4)c3c2OC)C1 (stereo not given) | – | 20.4% | 11.8% | 22.8% | 106% | 32.3% | inactive | 14.8 µM (active) | 18.7 µM (active) | – | 20.9 µM (active) | inactive | – | – | –
6 | COc1cc(NS(=O)(=O)c2ccc(N)cc2)nc(OC)n1 | – | 39.3% | 96.8% | 91% | 129% | 104% | inactive | inactive | – | inactive | inactive | inactive | – | – | 87.6%
7 | O=C(O)c1ccc(-n2nc(-c3ccccc3O)nc2-c2ccccc2O)cc1 | -16.4% (inactive) | 50.5% | 107% | 94.6% | 142% | 25.8% | inactive | 20.9 µM (active) | – | 20.9 µM (active) | – | – | – | – | 34.2%
8 | CNNCc1ccc(C(=O)NC(C)C)cc1 | -5.75% (inactive) | 72.9% | 93.3% | 68.9% | 284% | 78.4% | inactive | inactive | – | inactive | inactive | inactive | – | – | 68.8%
9 | COc1cccc(N(C)C(=S)Oc2ccc3c(c2)CCCC3)n1 | – | 47.9% | 82.7% | 24.4% | 245% | 76.1% | inactive | inactive | inactive | inactive | inactive | inactive | – | – | 34.5%
10 | CCOC(=O)c1ccc(C#Cc2ccc3c(c2)C(C)(C)CCS3)nc1 | 32% (inactive) | 36.2% | 83.8% | 50.6% | 379% | 47% | inactive | inactive | inactive | inactive | inactive | inactive | – | – | –
11 | O=C(O)CSCC(=O)NC1CCSC1=O (stereo not given) | – | 102% | 139% | 99.2% | 118% | 112% | inactive | inactive | – | inactive | inactive | – | – | – | 124%
12 | CNCC[C@H](Oc1cccc2ccccc12)c1cccs1 | – | 6.18% | 7.89% | 3.44% | 8.39% | 39.6% | inactive | 2.35 µM (active) | 2.64 µM (active) | 7.43 µM (active) | 5.26 µM (active) | – | – | – | 14.2%
13 | O=C(N[C@H](CO)[C@H](O)c1ccc([N+](=O)[O-])cc1)C(Cl)Cl | – | 94.4% | 100% | 105% | 136% | 116% | inactive | inactive | inactive | inactive | inactive | inactive | -6.51% (inactive) and -1.46% (inactive) | inactive | 83.1%
14 | CC(C)(C#N)c1cc(Cn2cncn2)cc(C(C)(C)C#N)c1 | 7.01% (inactive) | 89.6% | 91.9% | 66.6% | 47% | 105% | inactive | inactive | inactive | inactive | inactive | inactive | – | – | 88.7%
